# Laboratory results reported in PubChem BioAssay (NCATS).
# Where “and” joins values, the source holds several entries; their conditions need not be identical. Identical values can stand only once. A number with no mark means an inactive call. Results filed as inconclusive are left out. A call without a number means that no potency is given here. Calls of active or inactive are those of the source. Calls follow the shape of the dose curve; as a rule, active = well fitted curve in the direction sought with a large enough effect; inconclusive = small, poorly fitted or top-dose-only effect, or another doubt; inactive = no such curve, though single readings can be large; an effect the other way counts as inactive or inconclusive.
# Key:
# [1] = biological target: Lysine-specific demethylase 5B (Homo sapiens) (UniProt Q9UGL1); assay: Optimization screen for KDM5B Histone Demethylases FDH coupled qHTS against the LOPAC library (AID 1347166)
# In short: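 KDM5BDeltaAP (200nM final) in 50mM HEPES pH 7.5, 0.01% Tween-20 was preincubated with compound for 10 min at room temperature. A substrate mix of 12.5uM H3K4Me3, 25uM a-ketoglutarate, ascorbate, Fe2+, NAD+ and formaldehyde dehydrogenase was then added. NADH fluorescence (340/450 nm) was read initially and after 30 min.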
# [2] = Vero cells viability qHTS for Zika virus inhibitors (AID 1347167)
# In short: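 Luminescent ATP readout (CellTiter Glo) after 30 min at 37 degrees C gives viability; cells in DMEM + 4% FBS were treated 24 to 48 hours with compound, following overnight attachment.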
# [3] = Tertiary RLuc qRT-PCR qHTS assay for Zika virus inhibitors (AID 1347169); also: nearly all actives have a fitted effect of over 55% in size; also: potency is read from the fitted curve at half-maximal effect
# In short: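 Inhibition of ZIKV-RLuc replication in Vero cells, read as Renilla luminescence 1-1.5 hrs after live-cell substrate addition, following 48-72 hrs infection at MOI 1-2 in presence of compound.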
# [4] = qHTS to identify inhibitors of the type 1 interferon - major histocompatibility complex class I in skeletal muscle: primary screen against the NCATS LOPAC collection (AID 1347405);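 also: human myoblasts with HiBiT tag on endogenous HLA-B stimulated by IFN-beta; lytic HiBiT luminescence reporting HLA-B protein level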
# In short: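 IFN-beta-stimulated (4 ng/ml) HLA-B HiBiT knock-in myoblasts, compound-treated 24 hrs up to 46 uM final; signal via LgBiT complementation and furimazine luminescence.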
# [5] = qHTS to identify inhibitors of the type 1 interferon - major histocompatibility complex class I in skeletal muscle: primary screen against the NCATS Pharmaceutical Collection (AID 1347407);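 also: luminescence of HiBiT knocked into endogenous HLA-B as interferon-induced MHC class I level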
# In short: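 A qHTS format is used: 8-point, 1:5 compound series with 46 uM top final concentration, applied alongside 4 ng/ml IFN-beta to HLA-B*08:01-HiBiT knock-in myoblasts. Luminescence is measured after 24 h treatment.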
# [6] = qHTS for inhibitors of adenylyl cyclases using a fission yeast platform: a pilot screen against the NCATS LOPAC library (AID 1347410)
# In short: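 Inhibition of GNAS-stimulated AC9 activity in S. pombe was inferred from derepression of a PKA-repressed fbp1-GFP reporter, measured as cytometric fluorescence after 18 h at 30C with compounds at up to 57 µM.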
# [7] = qHTS to identify inhibitors of the type 1 interferon - major histocompatibility complex class I in skeletal muscle: primary screen against the NCATS Mechanism Interrogation Plate v5.0 (MIPE) Libary (AID 1347411); also: nearly all actives have a fitted effect of over 65% in size
# In short: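 IFN-beta-driven (4 ng/ml) HLA-B-HiBit expression in CRISPR-tagged C25cl48 myoblasts; compounds 11-pt, 1:3, max 46 uM, 24 hr exposure; lytic NanoLuc complementation luminescence.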
# [8] = biological target: Protein phosphatase 1D (Homo sapiens) (UniProt O15297); assay: RapidFire Mass Spectrometry qHTS Assay for Modulators of WT P53-Induced Phosphatase 1 (WIP1) (AID 1347424);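 also: amount of dephosphorylated VEPPL-S-QETFS peptide product formed by WIP1; series mostly up to about 63 µM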
# In short: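 RapidFire mass spectrometry measured dephosphorylated peptide after 5 min room-temperature reaction of 2 uM VEPPL-pS-QETFS with 10 nM WIP1 (50 mM Tris-HCl pH 7.5, 30 mM MgCl2, 0.1 mM EGTA, BSA), following 1 hr compound preincubation; 1 uM isotope-labelled product standard.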
# [9] = biological target: Protein phosphatase 1D (Homo sapiens) (UniProt O15297); assay: Rhodamine-PBP qHTS Assay for Modulators of WT P53-Induced Phosphatase 1 (WIP1) (AID 1347425)
# In short: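 5 nM WIP1 + 10 uM Rh-PBP, 50 mM Tris pH 7.5, 30 mM MgCl2, 1 mM TCEP, 0.1 mM EGTA, BSA; cpds pinned, 1 hr RT; + 10 uM phosphopeptide; fluorescence 1-min reads x 11 min; delta = f1 - f0.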
# [10] = Validation qHTS assay for inhibitors of Activation Induced Cytidine Deaminase (AID): UDG Counterscreen signal (AID 1347427)
# In short: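 Fluorescence at 560 nm excitation, 665 nm emission reports UDG signal after 250 mM NaOH (2x) addition and 30 min. Enzymes (AID 1 uM, UDG 2 U/mL, at 4/3x) preincubated 10 min with compound, then 4 h with 4x 250 nM DJC20/DJC23 substrate at room temperature.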
# [11] = biological target: Single-stranded DNA cytosine deaminase (Homo sapiens) (UniProt Q9GZX7); assay: Validation qHTS assay for inhibitors of Activation Induced Cytidine Deaminase (AID): AID signal (AID 1347429)
# In short: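 Compounds (up to 114 uM final) are tested against AID plus UDG using DJC20/DJC23 FRET substrate. Reactions incubate 4 hr at room temperature, receive NaOH for 30 min, and are read at Ex 540/Em 590 nm.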
# [12] = Primary qHTS for inhibitors of La Crosse Virus (LACV) - induced cell death in SH-SY5Y cells (AID 1508616);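 also: top concentration of the series differs between compounds; higher means more rescue of cells from virus-induced death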
# In short: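 Screening measures cell viability in LACV-infected SH-SY5Y cultures. Compound was added before virus (0.01 MOI), and ATP was detected by luminescence 6 days later.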
# [13] = biological target: Calcium and integrin-binding protein 1 (Homo sapiens) (UniProt Q99828); assay: Validation qHTS for Identification of Calcium Integrin Binding protein 1 (CIB1) Competitor (AID 1508618)
# In short: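 Displacement of FITC-alphaIIb peptide (100 nM) from CIB1-GST (1 uM) is monitored by polarization in quantitative HTS format; buffer carries 5 mM CaCl2 and 125 mM NaCl at pH 7.4, incubations are at room temperature.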
# [14] = biological target: Calcium and integrin-binding protein 1 (Homo sapiens) (UniProt Q99828); assay: Primary qHTS for Identification of Calcium Integrin Binding Protein 1 (CIB1) Competitor (AID 1508620);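 also: GST tagged CIB1 binding a fluorescein labelled alphaIIb integrin peptide tracer; top concentration of the series differs between compounds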
# In short: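 CIB1-GST (1 uM final) and compound incubated 15 min at room temperature before adding FITC-alphaIIb peptide tracer (100 nM final). Competition for binding read by fluorescence polarization (ex 480, em 540) after another 15 min at room temperature.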
# [15] = Confirmatory screen NINDS Rhodamine qHTS for Zika virus inhibitors (AID 1347161);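 also: purified Zika NS2B-NS3 protease with linked NS2B cofactor domain and Rhodamine110 peptide substrate; series mostly up to about 110 µM; nearly all actives have a fitted effect of over 60% in size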
# In short: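 Single-chain NS2B-NS3 protease, 25 nM, pH 8.0; compounds preincubated 15 min. Activity: Rhodamine110 release from 1.5 microM substrate over 15 min, room temperature, data fitted to 4-parameter Hill.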
# [16] = Counterscreen qHTS for small molecule stabilizers of the endoplasmic reticulum resident proteome: GLuc-NoTag assay (AID 1508627); also: potency is read from the fitted curve at half-maximal effect
# In short: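 Counterscreen line: SH-SY5Y-GLuc-NoTag cells, treated with compound 19 hr before a 4 hr, 100 nM thapsigargin calcium depletion. Secreted Gaussia luciferase in the medium was measured by luminescence after coelenterazine was added (0.07x final), with cells unlysed.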
# [17] = Confirmatory qHTS for small molecule stabilizers of the endoplasmic reticulum resident proteome: Secreted ER Calcium Modulated Protein (SERCaMP) assay (AID 1508628); also: nearly all actives have a fitted effect of over 40% in size; also: potency is read from the fitted curve at half-maximal effect
# In short: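 GLuc-SERCaMP-expressing SH-SY5Y cells, pretreated 16 h with compound, are challenged with thapsigargin to empty ER calcium stores; after 4 h, coelenterazine is added directly to the medium and luminescence is imaged.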
# Sequence of Single-stranded DNA cytosine deaminase (Homo sapiens) (Q9GZX7 whole entry, looked up): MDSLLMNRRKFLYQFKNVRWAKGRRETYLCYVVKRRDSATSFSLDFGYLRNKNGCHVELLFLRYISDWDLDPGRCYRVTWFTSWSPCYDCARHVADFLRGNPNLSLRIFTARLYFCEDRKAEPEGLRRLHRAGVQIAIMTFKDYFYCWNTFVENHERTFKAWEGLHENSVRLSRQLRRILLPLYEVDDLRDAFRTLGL
# Sequence of Lysine-specific demethylase 5B (Homo sapiens) (Q9UGL1 whole entry, looked up): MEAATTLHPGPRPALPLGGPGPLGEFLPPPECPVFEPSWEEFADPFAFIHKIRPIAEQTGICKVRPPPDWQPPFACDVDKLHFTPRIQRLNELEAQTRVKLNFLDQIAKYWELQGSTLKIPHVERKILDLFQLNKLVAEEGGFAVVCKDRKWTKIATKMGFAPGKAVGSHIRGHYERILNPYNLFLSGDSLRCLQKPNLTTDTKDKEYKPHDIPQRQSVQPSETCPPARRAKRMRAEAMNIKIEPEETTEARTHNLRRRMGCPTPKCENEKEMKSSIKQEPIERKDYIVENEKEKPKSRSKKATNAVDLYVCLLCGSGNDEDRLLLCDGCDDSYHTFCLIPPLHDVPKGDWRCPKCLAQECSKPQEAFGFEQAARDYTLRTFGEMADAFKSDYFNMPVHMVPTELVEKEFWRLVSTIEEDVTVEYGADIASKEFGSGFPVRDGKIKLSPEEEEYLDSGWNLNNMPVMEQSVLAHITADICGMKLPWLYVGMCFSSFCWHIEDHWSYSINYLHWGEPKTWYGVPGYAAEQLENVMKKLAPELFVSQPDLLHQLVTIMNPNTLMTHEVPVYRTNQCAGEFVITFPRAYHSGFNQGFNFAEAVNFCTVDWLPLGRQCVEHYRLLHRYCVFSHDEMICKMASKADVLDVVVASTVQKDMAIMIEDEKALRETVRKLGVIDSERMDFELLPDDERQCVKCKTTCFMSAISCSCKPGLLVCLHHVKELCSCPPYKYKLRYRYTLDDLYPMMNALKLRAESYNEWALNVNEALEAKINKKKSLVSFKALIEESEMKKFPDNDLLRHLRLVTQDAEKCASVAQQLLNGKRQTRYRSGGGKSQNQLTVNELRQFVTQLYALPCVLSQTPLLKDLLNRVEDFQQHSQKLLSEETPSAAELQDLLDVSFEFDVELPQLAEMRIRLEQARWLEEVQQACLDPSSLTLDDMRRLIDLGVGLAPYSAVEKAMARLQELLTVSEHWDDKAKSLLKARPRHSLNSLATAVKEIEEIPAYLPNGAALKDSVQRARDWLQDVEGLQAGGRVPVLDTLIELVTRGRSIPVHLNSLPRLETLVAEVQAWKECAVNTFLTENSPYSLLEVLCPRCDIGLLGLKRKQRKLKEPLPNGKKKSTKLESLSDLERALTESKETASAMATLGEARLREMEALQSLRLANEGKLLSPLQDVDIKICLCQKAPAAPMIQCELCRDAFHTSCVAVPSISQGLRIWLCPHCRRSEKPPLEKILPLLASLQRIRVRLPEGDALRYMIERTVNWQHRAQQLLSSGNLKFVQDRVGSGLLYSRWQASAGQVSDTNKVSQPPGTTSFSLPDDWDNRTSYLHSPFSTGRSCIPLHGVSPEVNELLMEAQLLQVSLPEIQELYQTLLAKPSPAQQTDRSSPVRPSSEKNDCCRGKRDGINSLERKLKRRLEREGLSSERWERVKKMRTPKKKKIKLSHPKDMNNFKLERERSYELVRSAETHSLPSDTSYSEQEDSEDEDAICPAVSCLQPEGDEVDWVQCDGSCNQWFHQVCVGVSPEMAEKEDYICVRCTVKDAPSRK
# Sequence of Protein phosphatase 1D (Homo sapiens) (O15297 whole entry, looked up): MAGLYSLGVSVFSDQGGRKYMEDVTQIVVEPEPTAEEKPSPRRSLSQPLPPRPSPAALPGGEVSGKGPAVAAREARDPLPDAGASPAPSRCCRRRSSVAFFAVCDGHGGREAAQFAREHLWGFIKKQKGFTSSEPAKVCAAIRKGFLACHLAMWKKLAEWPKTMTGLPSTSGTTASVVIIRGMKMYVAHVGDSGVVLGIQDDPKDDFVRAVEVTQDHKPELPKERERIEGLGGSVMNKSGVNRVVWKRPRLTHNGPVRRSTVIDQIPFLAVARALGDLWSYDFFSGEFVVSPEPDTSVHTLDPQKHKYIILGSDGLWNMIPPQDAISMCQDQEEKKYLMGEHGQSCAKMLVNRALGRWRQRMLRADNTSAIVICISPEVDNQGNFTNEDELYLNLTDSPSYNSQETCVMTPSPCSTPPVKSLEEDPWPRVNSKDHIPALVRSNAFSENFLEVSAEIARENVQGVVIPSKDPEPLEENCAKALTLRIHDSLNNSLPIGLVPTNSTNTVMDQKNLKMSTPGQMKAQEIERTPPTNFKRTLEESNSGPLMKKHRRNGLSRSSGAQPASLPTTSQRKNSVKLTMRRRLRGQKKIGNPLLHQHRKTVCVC
# Sequence of Calcium and integrin-binding protein 1 (Homo sapiens) (Q99828 whole entry, looked up): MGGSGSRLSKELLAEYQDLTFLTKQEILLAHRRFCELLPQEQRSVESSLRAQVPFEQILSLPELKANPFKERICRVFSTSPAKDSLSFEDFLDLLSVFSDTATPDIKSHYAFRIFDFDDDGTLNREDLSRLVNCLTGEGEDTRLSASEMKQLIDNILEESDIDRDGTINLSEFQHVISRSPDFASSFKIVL
Structure (SMILES),outcome [1],outcome [2],Potency [3],Potency [4],outcome [5],outcome [6],Potency [7],Potency [8],outcome [9],outcome [10],Potency [11],outcome [12],Potency [13],outcome [14],Potency [15],Potency [16],Potency [17]
Cn1cnc([N+](=O)[O-])c1Sc1ncnc2nc[nH]c12,inactive,inactive,26.9 µM (active),inactive,inactive,inactive,inactive,inactive,inactive,inactive,inactive,inactive,inactive,inactive,–,–,–
CNC[C@H](O)c1cccc(O)c1,inactive,–,–,inactive,inactive,inactive,inactive,inactive,inactive,inactive,inactive,inactive,–,inactive,–,–,–
Cc1[nH]c(=O)c(C#N)cc1-c1ccncc1,–,inactive,inactive,inactive,inactive,inactive,inactive,inactive,inactive,inactive,inactive,inactive,inactive,inactive,inactive,–,–
O=C1CCc2cc(OCCCCc3nnnn3C3CCCCC3)ccc2N1,inactive,–,–,inactive,inactive,inactive,inactive,inactive,inactive,inactive,inactive,inactive,inactive,inactive,–,–,–
CCn1cc(C(=O)O)c(=O)c2cc(F)c(N3CCNC(C)C3)c(F)c21 (stereo unspecified),–,inactive,inactive,inactive,inactive,inactive,inactive,inactive,inactive,inactive,inactive,inactive,inactive,inactive,inactive,–,–
OC(CCN1CCCCC1)(c1ccccc1)C1CC2C=CC1C2 (stereo unspecified),inactive,–,–,inactive,inactive,inactive,inactive,inactive,inactive,inactive,inactive,inactive,inactive,inactive,–,inactive,15.8 µM (active) and 22.4 µM (active)
O=c1n(CCCN2CCN(c3cccc(Cl)c3)CC2)nc2ccccn12,–,inactive,–,inactive,inactive,inactive,–,inactive,inactive,inactive,inactive,inactive,inactive,inactive,inactive,–,–
NC(=O)c1cnccn1,inactive,–,–,inactive,inactive,inactive,inactive,inactive,inactive,inactive,inactive,inactive,inactive,inactive,–,–,–
N=c1nc(N2CCCCC2)cc(N)n1O,inactive,–,–,inactive,inactive,inactive,–,inactive,inactive,inactive,inactive,inactive,–,–,–,–,–
c1ccc([C@H]2CN3CCSC3=N2)cc1,inactive,–,–,inactive,inactive,inactive,inactive,inactive,inactive,inactive,inactive,inactive,inactive,inactive,–,–,–
Nc1nc2ccc(OC(F)(F)F)cc2s1,inactive,–,–,inactive,inactive,inactive,inactive,inactive,inactive,inactive,inactive,inactive,inactive,inactive,–,–,–
COCC(=O)NCC=Cc1ccc2ncnc(Nc3ccc(Oc4ccc(C)nc4)c(C)c3)c2c1,–,inactive,–,–,–,–,–,–,–,–,–,–,–,inactive,inactive,–,–
NS(=O)(=O)c1cc2c(cc1Cl)NC=NS2(=O)=O,inactive,–,–,inactive,inactive,inactive,inactive,inactive,inactive,inactive,inactive,inactive,inactive,inactive,–,–,–
Nc1nc2c(ncn2COCCO)c(=O)[nH]1,inactive,–,–,–,–,inactive,–,inactive,inactive,–,–,inactive,inactive,inactive,–,inactive,inactive
Clc1cccc(Cl)c1NC1=NCCN1,inactive,–,–,inactive,inactive,inactive,–,inactive,inactive,inactive,inactive,inactive,inactive,inactive,–,–,–
CC(C)C[C@H](NC(=O)[C@@H](O)[C@H](N)Cc1ccccc1)C(=O)O,inactive,–,–,inactive,–,inactive,inactive,–,–,inactive,inactive,inactive,inactive,inactive,–,–,–
NNCCc1ccccc1,–,–,–,inactive,inactive,inactive,inactive,inactive,inactive,–,inactive,inactive,inactive,inactive,–,–,–
OC(CN1CCC(Cc2ccc(F)cc2)CC1)c1ccc(Cl)cc1 (stereo unspecified),inactive,–,–,–,inactive,inactive,–,inactive,inactive,inactive,inactive,inactive,inactive,inactive,–,17.8 µM (active),–
O=C(Nc1nc2ccccc2n1CCN1CCOCC1)c1cccc([N+](=O)[O-])c1,inactive,–,–,–,–,inactive,inactive,–,–,inactive,inactive,inactive,inactive,inactive,–,–,–
Oc1ccc(C2CNCCc3c2cc(O)c(O)c3Cl)cc1 (stereo unspecified),–,–,–,inactive,inactive,inactive,inactive,inactive,inactive,inactive,inactive,inactive,inactive,inactive,–,inactive,–
C1COC(NC(C2CC2)C2CC2)=N1,inactive,–,–,inactive,–,inactive,inactive,inactive,–,inactive,inactive,inactive,inactive,inactive,–,–,–
Cc1cnc(NC(=O)C2=C(O)c3ccccc3S(=O)(=O)N2C)s1,inactive,–,–,–,–,inactive,–,inactive,inactive,–,–,inactive,–,–,–,–,–
